Source: PubChem (The Scripps Research Institute Molecular Screening Center)
Rows were chosen to be rich in hits. Some 3.5% of all compounds tested hit in one or more screens of this group.
MITF primary – human MITF inhibition, primary screen | O75030 | 650,000 compounds, 0.91% hits | inhibition, % at 2.6 µM | AlphaScreen MITF homodimerization, bead proximity signal; in the data active = inhibition above about 50%;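 note: 0% = vehicle wells with protein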
Target sequence (O75030 whole entry, looked up): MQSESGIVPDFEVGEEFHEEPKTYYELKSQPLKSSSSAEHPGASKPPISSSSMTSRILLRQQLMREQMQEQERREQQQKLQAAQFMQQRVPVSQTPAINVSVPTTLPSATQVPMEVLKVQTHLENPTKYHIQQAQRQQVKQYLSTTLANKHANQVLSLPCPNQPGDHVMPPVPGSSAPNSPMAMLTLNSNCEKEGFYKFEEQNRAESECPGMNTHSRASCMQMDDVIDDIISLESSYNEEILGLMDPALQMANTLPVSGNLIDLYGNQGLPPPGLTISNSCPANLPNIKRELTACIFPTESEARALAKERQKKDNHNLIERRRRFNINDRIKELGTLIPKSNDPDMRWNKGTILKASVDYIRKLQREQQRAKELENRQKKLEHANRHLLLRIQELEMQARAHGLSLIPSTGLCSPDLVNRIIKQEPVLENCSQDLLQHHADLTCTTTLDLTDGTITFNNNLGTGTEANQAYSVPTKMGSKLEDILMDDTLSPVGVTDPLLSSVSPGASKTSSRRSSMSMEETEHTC
GPR151 activ – activators of human GPR151; Q8TDV0; PathHunter beta-arrestin GPR151 cells, luminescence; activation, % at 11.2 µM; 650,000 compounds, 1% hits; AID 1508602; in the data active = activation above about 4.9%;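 note: 0% = median of compound wells and 100% = cells with positive control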
FBW7 activator – human FBW7 E3 ligase activation, primary screen | Q969H0 | 650,000 compounds, 0.13% hits | normalized activity (activation), % at 26.1 µM | AID 1259310 | AlphaScreen FBW7–phospho-cyclin E peptide binding, activator screen; in the data active = normalized activity above about 1.9%;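 note: purified mutant Fbw7 with reduced substrate affinity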
TEAD-YAP block – TEAD-YAP interaction inhibition; inhibition, % at 9.12 µM; AID 1259422; 640,000 compounds, 1.4% hits; HEK-TIYL cells, TEAD-Gal4/YAP UAS-luciferase luminescence; in the data active = inhibition above about 32%;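 note: 0% = median of test compound wells and 100% = reference inhibitor wells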
MITF inh conf – confirmation of human MITF inhibitors; AID 1259372; AlphaScreen MITF homodimerization, biotin/His-MITF beads; 4,700 compounds, 16% hits; inhibition, % at 2.6 µM; shares compounds with MITF primary;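 active = inhibition above a cutoff derived from the DMSO control wells, cut at about 28% in these data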;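 note: 0% = MITF dimer wells with DMSO only; inhibitors lower the bead chemiluminescence by keeping MITF from dimerizing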
AS interf DR – optically interferes with AlphaScreen signal in dose response; shares compounds with MITF primary; AlphaScreen optical interference counterscreen, cell-free; IC50, µM; 480 compounds, 6% hits; AID 1259373; call rule not given here
AS interf ctr – counter-screen: compounds optically interfering with AlphaScreen | AID 1259376 | inhibition, % at 2.6 µM | shares compounds with MITF primary | LysRS AlphaScreen counterscreen, signal interference, triplicate | 4,700 compounds, 7.6% hits;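 active = inhibition above a cutoff derived from the DMSO control wells, cut at about 30% in these data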
The depositor's hits bear a star; x = no result given; ! = repeats disagree.

SMILES	MITF primary	GPR151 activ	FBW7 activator	TEAD-YAP block	MITF inh conf	AS interf ctr	others
CCNc1nc(Oc2ccc(C(=O)OCC)cc2)nc(N(C)C)n1	-13.2	0.5	0.0	-1.7	x	x
Cc1nc(C)n(-c2ccc(Nc3cc(-n4cc(N(c5cccnc5)c5cccnc5)cn4)ccn3)cc2)n1	50.8*	-1.4	0.6	-1.3	52.2*	0.3	AS interf DR=>6.48
CO/N=C(\CSc1ccccc1OC)c1sc2ncnn2c1C	-4.6	2.6	0.3	-14.9	x	x
COc1ccc(CN2CCC(N3CCN(c4ccccc4)CC3)CC2)cc1OC	55.7*	-1.7	0.0	18.9	-6.4	-9.7
CCC(C)N1CCN(CC2CC=CCC2)CC1 (stereo not drawn)	62.4*	0.2	-0.1	-1.4	16.7	16.7
C=Cc1ccc(CN2C(=O)C(C)Oc3ccc(S(=O)(=O)CC)cc32)cc1 (stereo not drawn)	-1.2	-0.2	0.1	6.3	x	x
Cc1ccccc1CN1CCN(CC2CC=CCC2)CC1 (stereo not drawn)	68.0*	-1.8	0.0	-9.3	-2.6	16.9
Cc1ccc(Cn2ncc3c(NCCCN4CCOCC4)ncnc32)cc1	-11.4	0.2	-0.3	-1.2	x	x
CCCc1nn(CC(=O)N(C)CCc2ccccn2)c(=O)c2cc3ccsc3n12	0.9	1.1	0.1	4.5	x	x
CN1CCN(C(=S)Nc2cccc(Cl)c2)CC1	14.2	1.6	-0.1	6.2	x	x
COc1cc2c(-c3ccccc3Br)nc3c(c(C)nn3-c3ccccc3)c2cc1OC	10.4	0.3	0.0	9.9	x	x
CCOC(=O)N1CCN(c2nc(C)nc3sc(C)c(C)c23)CC1	9.6	-0.1	0.0	11.7	x	x
CCCNC(=O)c1cc(NCc2ccc3c(c2)OCO3)nc2ccccc12	-3.6	-0.1	-0.1	-1.4	x	x
CCC(C)c1ccc(OCCN2CCN(CC)CC2)cc1 (stereo not drawn)	55.7*	1.4	-0.2	3.4	7.6	10.6
CCn1c2ccccc2c2cc(CN3CCN(S(=O)(=O)CC)CC3)ccc21	53.3*	-1.1	0.0	-1.7	13.9	9.9
N#CC(C(=O)c1cc(=O)c2cc(Cl)ccc2o1)c1ccccn1 (stereo not drawn)	10.1	-0.2	0.0	-0.1	x	x
NN1C(=O)/C(=C\c2ccc(Cl)cc2)NC1=S	52.6*	0.4	0.1	11.6	1.0	7.8
COc1ccc(CN2CCN(CC3CC=CCC3)CC2)c(OC)c1OC (stereo not drawn)	65.6*	1.1	-0.1	12.1	-18.7	-2.4
O=S(=O)(c1ccc(F)cc1)N1CCN(C2CCCCC2)CC1	84.8*	2.3	-0.1	15.3	1.0	12.1
O=C(O)CCCC(=O)Nc1ccc(OC(F)(F)F)cc1	6.0	-0.4	0.1	0.5	x	x
COc1ccc(CN2CCN(CCOCCOc3ccccc3)CC2)c(OC)c1OC	75.1*	0.2	-0.6	6.3	-11.6	-3.0
CC(C)c1ccc2c(c1)c1c3c(nccn32)CCC1	6.4	1.7	1.1	-7.0	x	x
Cc1ccnc(SCc2cc(=O)c(OC(=O)c3ccc(-c4ccccc4)cc3)co2)n1	6.8	-1.1	0.3	1.6	x	x
CC1NC(=O)NC1CCCCCC(=O)OCC(=O)c1ccccc1 (stereo not drawn)	114.6*	-1.6	-0.6	-8.9	117.7*	100.3*
Cc1cccc(CNCc2cc(NC(=O)c3ccccn3)cc(C(=O)N(C)C)c2)c1	69.0*	4.0	0.1	7.9	-7.4	-1.3
SMILES	MITF primary	GPR151 activ	FBW7 activator	TEAD-YAP block	MITF inh conf	AS interf ctr	others
NC(C(=O)Nc1ccc(-c2ccnc3[nH]ccc23)cc1)c1ccc(Cl)cc1 (stereo not drawn)	11.4	0.0	0.1	8.5	x	x
Cc1nn(CC(=O)Nc2ccc(CCC3CCN(C)CC3C)cc2)c(=O)c2ccccc12 (stereo not drawn)	-9.5	0.9	0.0	6.7	x	x
COc1ccccc1CN1CCN(CC2CC3C=CC2C3)CC1 (stereo not drawn)	68.7*	0.2	-0.2	8.6	-15.0	5.5
Cc1ccccc1NC1SC(=O)N(c2ccc(F)cc2)C1=O (stereo not drawn)	-10.4	-1.1	-0.2	-16.7	x	x
COc1ccc(CN2CCN(Cc3ccc(SC)cc3)CC2)cc1OC	75.5*	1.7	-0.2	34.9*	19.9	18.9
COCCSc1nnc(-c2ccncc2)n1C	58.8*	0.8	-0.4	5.7	5.0	15.3
O=S(=O)(c1ccc2ccccc2c1)N1CCN(Cc2ccncc2)CC1	79.5*	0.5	-0.2	1.3	10.9	0.4
O=C(O)c1cccc(NS(=O)(=O)c2cccc(C(=O)Nc3ccccc3)c2)c1	51.2*	1.2	0.0	4.1	12.1	-1.4
